# From PubChem BioAssay (NCI)
# About 83,000 compounds went through this panel and 20% of them were active in at least one assay; those are over-represented in the sample as a whole.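 Step 1: grow cells in 96-well plates. Step 2: add test compound at a single concentration. Step 3: incubate 48 h. Step 4: record percent growth.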 A number with no mark means an inactive call. Calls of active or inactive are those of the source. Rule for the calls: active = growth percent below 10; inactive = the rest.
# How the values were obtained:
# Assay in all cases: NCI-60 one-dose screen, 48 h (100 = growth as untreated, 0 = no growth, -100 = all killed)
# Conditions in all cases: 10 µM unless noted
# T-47D breast = tested on: T-47D breast
# BT-549 breast = tested on: BT-549 breast
# MDA-MB-435 melanoma = tested on: MDA-MB-435 melanoma
# SW-620 colon = tested on: SW-620 colon
# MCF7 breast = tested on: MCF7 breast
# HCT-116 colon = tested on: HCT-116 colon
# HCC-2998 colon = tested on: HCC-2998 colon
# KM12 colon = tested on: KM12 colon
Structure (SMILES),growth (T-47D breast),growth (BT-549 breast),growth (MDA-MB-435 melanoma),growth (SW-620 colon),growth (MCF7 breast),growth (HCT-116 colon),growth (HCC-2998 colon),growth (KM12 colon)
NC(N)=Nc1ccc(Oc2cccc(NC(N)=Nc3ccc(Cl)c(C(F)(F)F)c3)c2)cc1,57.9%,43.8%,62.9%,57%,42%,44.9%,66.2%,26.2%
O=C(Cn1cc(-c2ccccc2)nn1)Nc1nc(-c2ccc(Cl)cc2)cs1,95%,98.1%,95.7%,108%,87%,108%,105%,108%
c1ccc(C(c2nc3ncncc3[nH]2)N2CSc3nc4ncncc4n3C2)cc1 (configuration not stated),34.4%,73.1%,29.2%,79%,14.2%,41.5%,55.6%,51.7%
Cc1occc1-c1nc2s/c(=C/c3ccc(-c4cc(C(F)(F)F)ccc4Cl)o3)c(=O)n2n1,92.7%,108%,101%,101%,90%,102%,106%,99.9%
CC(C)(C)c1ccc(-c2nnc(-c3nc4ccccc4nc3Cl)o2)cc1,-70.5% (active),104%,69%,66.2%,-65.9% (active),14.2%,98.5%,65.8%
CCCn1cnc2c(c1=N)C(c1ccc(OC)cc1)c1sc3c(C)cccc3c1O2 (configuration not stated),40.6%,12.2%,-33.4% (active),25.7%,20.4%,6.27% (active),15%,11.7%
O=S(=O)(NCCNc1nccc(-n2cnc3ccccc32)n1)c1ccc(Br)cc1,59.1%,115%,108%,110%,78.4%,99.8%,103%,85.4%
COc1cc(OC)cc(C(=O)Nc2cccc(C#Cc3cccc4[nH]nc(N)c34)c2)c1,31.2%,33.7%,-38.1% (active),15.9%,26.2%,13%,43.3%,12%
CN(Cc1ccccc1)S(=O)(=O)/N=C1\NC(=O)NC1=C(Cl)Cl,56.8%,94.6%,79.6%,-49.5% (active),12.6%,21.3%,71.8%,4.88% (active)
Cn1cc(-c2nc(N)nnc2-c2c[nH]c3ccccc23)c2cc(Br)ccc21,31.2%,32.9%,-37.6% (active),18.2%,18.1%,20.3%,57.6%,18.1%
COc1cc2nc(Cl)nc(Nc3cccc(C4=Nc5c(N)nc(N)nc5NC(c5ccc(Cl)cc5)C4)c3)c2cc1OC (configuration not stated),81.7%,85.2%,6.34% (active),11.2%,13%,-44.8% (active),4.35% (active),14.1%
CNC1CCc2c(sc(NC(=O)c3ccc(C(C)(C)C)cc3)c2C(N)=O)C1 (configuration not stated),53.6%,74.7%,45.2%,-53.5% (active),-34.2% (active),3.12% (active),28.6%,10%
Cc1ccc(S(=O)(=O)NCCNc2nc(Nc3ccc(N4CCN(C)CC4)cc3)nc3ccsc23)cc1,102%,114%,109%,103%,87.4%,69.7%,104%,100%
NC(=O)c1cccc(C#CCNC[C@H]2C[C@@H](n3ccc4c(Cl)ncnc43)[C@H](O)[C@@H]2O)c1,96.6%,102%,-89.6% (active),104%,96.5%,104%,107%,106%
NS(=O)(=O)c1ccc(-n2cc(CN3CCCCC3)nn2)cc1,110%,108%,106%,106%,96.9%,107%,106%,95.3%
CC(C)(C)n1cc(-c2ccnc(NCCCNS(=O)(=O)c3cccc(F)c3)n2)c(-c2ccc(Cl)c(O)c2)n1,75.1%,95.6%,101%,116%,97.9%,88.6%,114%,92.9%
NC(N)=Nc1ccc(Oc2cccc(NC(N)=Nc3ccc(I)cc3F)c2)cn1,26.1%,89.5%,68.3%,76.3%,7.64% (active),58.2%,70.9%,47.7%
Cc1cc(C)c(N2C(=O)CC(Nc3ccc(Cl)cc3Cl)C2=O)c(C)c1 (configuration not stated),93.7%,112%,102%,102%,91%,104%,118%,105%
COc1cc(Cn2cc3c(c2)-c2onc(CN4CCCC4)c2CC3)cc(OC)c1OC,76.1%,93.2%,96.4%,104%,80.6%,95.9%,106%,90.3%
CCOC(=O)C(=O)/C(=C\c1ccc(Cl)cc1)C(=O)N1C(=S)NC(=O)C1CC(C)C (configuration not stated),98.2%,108%,98.6%,104%,92%,99.3%,101%,98.8%
CCOc1ccc(C(=O)Nc2ncc(Cc3ccc(F)cc3)s2)cc1,34.1%,57.1%,-16.1% (active),26.1%,19.1%,13.2%,15.5%,16.7%
Cc1ccc(S(=O)(=O)N(CC[C@@H]2C[C@H]2c2cc3ccccc3o2)S(=O)(=O)c2ccc(C)cc2)cc1,78.3%,98%,104%,95.2%,79.6%,92.5%,100%,103%
Nc1nc(-c2cccc([N+](=O)[O-])c2)c(N=Nc2ccccc2)s1,40.5%,73.2%,64.9%,64.9%,51.9%,54.8%,71.6%,44%
COc1ccc(-c2nc3cc(Cl)c(Cl)cc3n2CC(=O)N=Nc2c(O)[nH]c3ccc(OC)cc23)cc1,37.2%,-6.95% (active),56.4%,61.4%,67.6%,39.7%,52.8%,71.3%
Cn1cc(-c2nnc(N)nc2-c2c[nH]c3ccc(F)cc23)c2cc(F)ccc21,26.1%,71.2%,94.8%,59.8%,30.4%,62.1%,93.1%,74.5%
O=C(CSc1nc2ccccc2c(=O)n1-c1ccccc1)Nc1ccc(-c2nc3ccc([N+](=O)[O-])cc3[nH]2)cc1,89.1%,80%,80.1%,43.7%,40.6%,67.4%,100%,91.7%
O=C(CSc1nnc(-c2ccc(Cl)cc2)n1-c1ccccc1)Nc1ccc(Br)cc1,8.35% (active),36.7%,27.2%,37.9%,38.6%,-64.2% (active),77.9%,45.4%
Cc1ccc(C2=Nn3c(nnc3-c3ccccc3)SC2)cc1,29.2%,22.5%,-22.2% (active),13.3%,16.4%,17.7%,39.9%,36.4%
Nc1ncc(-c2ccc3ncnc(Nc4cccc(Cl)c4F)c3c2)cn1,23.8%,61.3%,80.4%,91.1%,38.2%,96.4%,56.5%,89.6%
